Screening results: PubChem BioAssay, several laboratories
The list is not random: actives were taken first. Their share in the collection is about 0.9%.
PfHsp40 rescue: rescue of yeast from PfHsp40 toxicity, primary screen, S. cerevisiae, ATP luminescence; S. cerevisiae expressing PfHsp40, growth rescue; growth rescue, % at 12.5 µM; 340,000 compounds, 0.68% hits; in the data active = growth rescue above about 28%, passing the limit was not always enough;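 note: yeast W303a lacking pdr1 and pdr3 grown in galactose medium; growth measured after three days at 30 °C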
BioA inh: M. tuberculosis BioA enzyme inhibitors, primary screen, biochemical, plate reader, single point, HTS; 7,8-diaminopelargonic acid synthase BioA (Mycobacterium tuberculosis); purified M. tuberculosis BioA enzyme; inhibition, % at 9.99 µM; 360,000 compounds, 0.096% hits; AID 602481, 2012; in the data active = inhibition above about 40%
ugtP null kill: growth inhibition of ugtP-null S. aureus, primary screen, RN4220 ugtP deletion, OD600 | AID 1259309, 2017 | 16 h | growth inhibition, % (no concentration beside the values) | 330,000 compounds, 0.54% hits; in the data active = growth inhibition above about 68%;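 note: plate controls were untreated wells for no effect and antibiotic for full effect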
Sa RN4220 lethal: growth inhibition of S. aureus RN4220, primary screen, OD600; 330,000 compounds, 0.33% hits; AID 1259311, 2017; 16 h; inhibition, % (no concentration beside the values); in the data active = inhibition above about 85%;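 note: plate controls were untreated cells for no effect and reference antibiotic for full effect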
Mtb betalactam: beta-lactam sensitization of Mtb H37Rv, H37Rv | M. tuberculosis H37Rv growth with meropenem, percent inhibition | inhibition, % at 25 µM | 330,000 compounds, 0.27% hits; call rule not given here;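 note: growth measured after seven days incubation then overnight dye step; 0% = bacteria only wells and 100% = bacteria with antibiotic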
An asterisk follows results filed as active; / = no result shown.

SMILES	PfHsp40 rescue	BioA inh	ugtP null kill	Sa RN4220 lethal	Mtb betalactam
COc1cc(/C=N/NC(=O)c2cnccn2)cc(OC)c1OC	66*	13	/	/	10
Cc1ccccc1COCC(CC(C)C)N1CCN(C(=O)c2cccc(C(F)(F)F)c2)CCC1=O (stereo not given)	/	/	5	8	/
CC(C)C[C@@]12C(=O)N(c3cccc(F)c3)C(=O)N1C(c1ccc(F)cc1)C1C(=O)N(C3CCCCC3)C(=O)C12 (stereo not given in full)	/	/	-12	-3	/
Cc1ccc(C(=O)NC(=S)Nc2ccc(Oc3ccc(Cl)cc3)cc2)cc1	-1	-2	66	4	28
CC(=O)Nc1cc2c(cc1[N+](=O)[O-])-c1ccccc1C2=NO	1	/	/	/	/
CCCCNc1c(-c2ccc(OC)c(Sc3ccc(OC)cc3)c2)nc2ccccn12	12	0	/	/	69
S=C(Nc1ccc(Cl)cc1)Nc1cccc2cnccc12	105*	/	-16	-2	68
CC(C)(C)C(C(Oc1ccc(Cl)cc1)n1cncn1)n1nnnc1C(c1cccc(Cl)c1)N1CCCCC1 (stereo not given)	/	/	/	/	98
C=CCOc1ccc2c(c1)CCC1C2CCC2(C)C(O)C(O)CC12 (stereo not given)	5	-1	84*	-8	/
NS(=O)(=O)c1ccc(NC(=S)NC2CCCCCC2)cc1	0	/	1	2	12
N/C(Cc1ccc(Cl)cc1Cl)=N\OC(=O)c1ccccc1F	156*	/	0	-1	22
Nc1ccc(Nc2ccccc2)c(S(=O)(=O)O)c1	41*	3	/	/	-7
Cc1cc(=O)n(-c2ccc(O)cc2)[nH]1	0	-1	82*	18	29
O=C1CCN(CCc2ccccc2)CCN1C(CO)c1ccccc1 (stereo not given)	/	/	0	8	/
CCCn1c(SCC(=O)N2CCN(C(=O)c3ccco3)CC2)nc2ccccc2c1=O	74*	/	2	0	-2
O=C(NN=Cc1ccc(O)c2ncccc12)c1cccc(Br)c1	/	/	-15	14	/
CCCCNc1nc(CC)c2c(c1C#N)CCCC2	1	1	81*	0	-4
O=NN(CCc1ccncc1)c1ccc(OCc2ccccc2)cc1	388*	2	7	19	40
COc1cc(C=NNC(=O)c2cc(-c3c(C)nn(-c4ccccc4)c3C)n[nH]2)ccc1O	/	/	95*	62	/
COc1ccc(CS(=O)(=O)/C(Cl)=C(/Cl)C(=O)Nc2ccc(OC)nc2)cc1	0	1	100*	26	60
Cc1csc2nc(O)c(C(=O)NC3CCCCCC3)c(=O)n12	-1	0	7	1	-4
COC(=O)c1cnc(NNC(=O)c2ccc([N+](=O)[O-])cc2)nc1C(F)(F)F	63*	/	6	7	10
Cc1ccc(C(=O)N/N=C\c2ccc([N+](=O)[O-])s2)cn1	-2	/	/	/	100
CC(C)CC(CO)Nc1nc(Nc2cccc(Cl)c2)c2ncn(C(C)C)c2n1 (stereo not given)	/	/	-4	-5	/
Cc1[nH]n(-c2ccccc2)c(=O)c1N=Nc1nccs1	36*	/	44	66	96
SMILES	PfHsp40 rescue	BioA inh	ugtP null kill	Sa RN4220 lethal	Mtb betalactam
CCCCCn1c2c(c(=N)c3ccccc31)CCC2	-1	4	5	3	-8
O=C(NNC1=C(C(=O)C(F)(F)F)CCC1)c1cccc(Cl)c1	54*	0	99*	100*	37
CN(C)c1nc(SCc2ccccc2Cl)nc2c1CCCC2	155*	0	26	-10	28
O=C1C(Cc2ccccc2)NCC=CCC(c2ccco2)N1Cc1ccccc1 (stereo not given)	/	/	15	16	/
CCc1cccc(N=c2c([N+](=O)[O-])nn(-c3ccc(Cl)cc3)n2O)c1	3	/	92*	95*	100
O=C(Nc1ccccc1)C1=C(c2ccccc2)S(=O)(=O)CCS1(=O)=O	0	/	100*	90*	/
COc1cc(C=NNC(=O)c2cnccn2)cc(OC)c1OC	/	/	0	3	/
CCOc1cc(C=O)c(Br)cc1OC1CCCC1	0	-2	87*	-9	11
Cc1onc(-c2ccccc2)c1C(=O)NC(=S)NNC(=O)c1cc(-c2ccc(F)cc2)n[nH]1	235*	0	-5	13	-5
CCc1nc2ccccc2c(=O)n1NC(=O)c1c(O)c2ccccc2n(CC)c1=O	181*	/	30	14	-11
Cc1ccccc1Oc1cc(-n2ncc(Cl)c(Cl)c2=O)ncn1	-2	-1	92*	58	101
O=C1C2C3C=CC(C3)C2C(=O)N1CNc1ccccn1 (stereo not given)	44*	/	2	5	-11
c1ccc(-c2ccc(C(c3ccccc3)n3ccnc3)cc2)cc1 (stereo not given)	176*	4	39	29	88
CNCC1Oc2ccc(NC(=O)C3CCCCC3)cc2CC(=O)N(C(C)CO)CC1C (stereo not given)	/	/	0	7	/
CCCc1nc(SCC(=O)Nc2ccc(N3CCOCC3)cc2)c2ccccc2n1	-1	-1	/	/	2
O=C(C=Cc1ccc(F)cc1)NC(=S)N1CCOCC1	/	/	-9	2	/
CN1CCN(c2ccc(Cl)cc2NC(=O)c2nn(-c3ccccc3)c(=O)c3ccccc23)CC1	0	1	-11	1	/
CN(C)S(=O)(=O)c1ccc(C(=O)Nc2nnc(-c3cccs3)o2)cc1	-2	/	-11	17	89
COc1ccc(/C=C/c2nc3ccccc3c(=O)n2-c2cccc(C(=O)O)c2)cc1	0	1	84	92*	0
CN(C)CCSc1nc(-c2ccccc2)nc2c1CCCC2	/	-1	2	2	2
Cc1cc(-c2ccccc2)n(-c2cc(N/N=C/c3ccccc3O)ncn2)n1	582*	-2	/	/	4
O=C(NCc1ccccn1)C(=O)NCC1OCCN1S(=O)(=O)c1ccc(Br)cc1 (stereo not given)	0	0	0	-3	2
Clc1cccc(CON/C=N/c2ncnc3sccc23)c1	812*	3	/	/	12
CCN1C(=Cc2ccc3ccccc3[n+]2CC)C=Cc2ccccc21	/	/	100*	100*	/
Cc1cc(N/N=C/c2cccc([N+](=O)[O-])c2)nc(-n2nc(C)cc2C)n1	4	0	/	/	92
O=C(NN=Cc1ccc([N+](=O)[O-])o1)c1cn(-c2ccccc2)nc1-c1ccccc1	/	/	99*	100*	/
CSc1ccc(Cl)c(C(=O)NCCOc2cc(C)ccc2C(C)C)c1	1	-1	99*	97*	13
